# According to PubChem BioAssay AID1159580 (chemical genetic matrix, 2015):
# Several values for one entry are separate records, joined by “and”; a condition that tells them apart may be missing. Identical values can stand only once. Among all 5,500 compounds or so, about 2,000 (36%) were called active. Another 18% or so got no clear call; they are omitted. The list shows a part of the results. Values without a mark were called inactive. Rule as the data show it: active = normalized growth mostly below about 0.91 (no sharp cut-off); inconclusive = no clear call, values can overlap the other calls; inactive = mostly above about 0.92.
# Assay: chemical genetic growth profiling, strain panel (AID 1159580);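 also: tested at 20 µM; growth read once vehicle control cultures reached saturation at 30 °C; 1 = growth at the plate median or of vehicle wells; lower values mean less growth of the strain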
# Conditions: S. cerevisiae deletion strains, growth OD
compound,measurement,setting,value
C=CCc1cc(OC)c2c(c1OC)OCO2,normalized growth,"locus YAL013W, strain DEP1, stronger effect = lower value",0.971
same,normalized growth,"locus YAL021C, strain ccr4, stronger effect = lower value",1
same,normalized growth,"locus YAL026C, strain drs2, stronger effect = lower value",0.955
same,normalized growth,"locus YAL030W, strain snc1, stronger effect = lower value",0.95
same,normalized growth,"locus YBL061C, strain skt5, stronger effect = lower value",0.926
same,normalized growth,"locus YBR009C, strain hhf1, stronger effect = lower value",0.938
same,normalized growth,"locus YBR021W, strain FUR4, stronger effect = lower value",0.934
same,normalized growth,"locus YBR023C, strain chs3, stronger effect = lower value",0.902 (active)
same,normalized growth,"locus YBR171W, strain sec66, stronger effect = lower value",0.874 (active)
same,normalized growth,"locus YBR229C, strain ROT2, stronger effect = lower value",0.996
same,normalized growth,"locus YBR231C, strain swc5, stronger effect = lower value",0.982
same,normalized growth,"locus YBR279W, strain paf1, stronger effect = lower value",0.966
same,normalized growth,"locus YCL011C, strain gbp2, stronger effect = lower value",0.937
same,normalized growth,"locus YCL016C, strain dcc1, stronger effect = lower value",0.937
same,normalized growth,"locus YCL029C, strain bik1, stronger effect = lower value",0.945
same,normalized growth,"locus YCL061C, strain MRC1, stronger effect = lower value",0.944
same,normalized growth,"locus YCL069W, strain vba3, stronger effect = lower value",0.969
same,normalized growth,"locus YCR088W, strain abp1, stronger effect = lower value",0.954
same,normalized growth,"locus YDL005C, strain med2, stronger effect = lower value",0.992
same,normalized growth,"locus YDL035C, strain GPR1, stronger effect = lower value",0.968
same,normalized growth,"locus YDL040C, strain nat1, stronger effect = lower value",0.924 (active)
same,normalized growth,"locus YDL074C, strain BRE1, stronger effect = lower value",0.91
same,normalized growth,"locus YDL101C, strain DUN1, stronger effect = lower value",0.995
same,normalized growth,"locus YDL134C, strain PPH21, stronger effect = lower value",0.982
same,normalized growth,"locus YDL185W, strain tfp1, stronger effect = lower value",0.968
same,normalized growth,"locus YDL192W, strain arf1, stronger effect = lower value",0.956
same,normalized growth,"locus YDR001C, strain nth1, stronger effect = lower value",0.93
same,normalized growth,"locus YDR069C, strain doa4, stronger effect = lower value",1.06
same,normalized growth,"locus YDR101C, strain arx1, stronger effect = lower value",0.908 (active)
same,normalized growth,"locus YDR137W, strain rgp1, stronger effect = lower value",0.955
same,normalized growth,"locus YDR150W, strain NUM1, stronger effect = lower value",0.979
same,normalized growth,"locus YDR159W, strain sac3, stronger effect = lower value",0.797 (active)
same,normalized growth,"locus YDR162C, strain NBP2, stronger effect = lower value",0.951
same,normalized growth,"locus YDR195W, strain ref2",1.22 [resistant] (active)
same,normalized growth,"locus YDR297W, strain sur2, stronger effect = lower value",0.94
same,normalized growth,"locus YDR318W, strain mcm21, stronger effect = lower value",0.947
same,normalized growth,"locus YDR334W, strain swr1, stronger effect = lower value",1.02
same,normalized growth,"locus YDR335W, strain msn5, stronger effect = lower value",0.982
same,normalized growth,"locus YDR388W, stronger effect = lower value",0.947
same,normalized growth,"locus YDR392W, strain spt3, stronger effect = lower value",0.378 (active)
same,normalized growth,"locus YDR502C, strain sam2, stronger effect = lower value",0.929
same,normalized growth,"locus YEL003W, strain gim4, stronger effect = lower value",0.955
same,normalized growth,"locus YEL037C, strain rad23, stronger effect = lower value",0.987
same,normalized growth,"locus YEL061C, strain CIN8 (second series), stronger effect = lower value",0.946
same,normalized growth,"locus YEL061C, strain CIN8, stronger effect = lower value",0.966
same,normalized growth,"locus YER015W, strain faa2, stronger effect = lower value",0.955
same,normalized growth,"locus YER016W, strain bim1, stronger effect = lower value",0.938
same,normalized growth,"locus YER110C, stronger effect = lower value",0.929
same,normalized growth,"locus YER111C, strain swi4, stronger effect = lower value",0.898 (active)
same,normalized growth,"locus YER155C, strain BEM2 (second series), stronger effect = lower value",0.462 (active)
same,normalized growth,"locus YER155C, strain BEM2, stronger effect = lower value",0.96
same,normalized growth,"locus YER167W, strain BCK2, stronger effect = lower value",0.938
same,normalized growth,"locus YFR010W, strain ubp6, stronger effect = lower value",1.06
same,normalized growth,"locus YGL078C, strain dbp3, stronger effect = lower value",0.959
same,normalized growth,"locus YGL086W, strain mad1, stronger effect = lower value",0.962
same,normalized growth,"locus YGL167C, strain pmr1, stronger effect = lower value",0.908 (active)
same,normalized growth,"locus YGL173C, strain kem1, stronger effect = lower value",0.909
same,normalized growth,"locus YGL227W, strain vid30, stronger effect = lower value",0.882 (active)
same,normalized growth,"locus YGL240W, strain doc1, stronger effect = lower value",0.839 (active)
same,normalized growth,"locus YGL248W, strain PDE1, stronger effect = lower value",0.983
same,normalized growth,"locus YGL253W, strain hxk2, stronger effect = lower value",0.945
same,normalized growth,"locus YGR078C, strain PAC10, stronger effect = lower value",0.903
same,normalized growth,"locus YGR135W, strain pre9, stronger effect = lower value",0.948
same,normalized growth,"locus YGR229C, strain SMI1, stronger effect = lower value",0.932
same,normalized growth,"locus YGR252W, strain gcn5, stronger effect = lower value",0.969
same,normalized growth,"locus YHR013C, strain ard1, stronger effect = lower value",1.32 [resistant] (active)
same,normalized growth,"locus YHR027C, strain rpn1, stronger effect = lower value",0.947
same,normalized growth,"locus YHR030C, strain SLT2, stronger effect = lower value",0.963 and 0.999
same,normalized growth,"locus YHR079C, strain IRE1 (second series), stronger effect = lower value",0.932
same,normalized growth,"locus YHR079C, strain IRE1, stronger effect = lower value",0.995
same,normalized growth,"locus YHR094C, strain hxt1, stronger effect = lower value",0.935
same,normalized growth,"locus YHR129C, strain ARP1, stronger effect = lower value",0.955
same,normalized growth,"locus YHR142W, strain chs7, stronger effect = lower value",0.723 (active)
same,normalized growth,"locus YHR200W, strain rpn10, stronger effect = lower value",0.969
same,normalized growth,"locus YIL066C, strain RNR3, stronger effect = lower value",0.979
same,normalized growth,"locus YIL073C, strain SPO22, stronger effect = lower value",1.07
same,normalized growth,"locus YIL125W, strain kgd1, stronger effect = lower value",0.934
same,normalized growth,"locus YIR030C, strain dcg1, stronger effect = lower value",0.933
same,normalized growth,"locus YJL092W, strain hpr5, stronger effect = lower value",0.922
same,normalized growth,"locus YJL095W, strain BCK1 (second series), stronger effect = lower value",0.879 (active)
same,normalized growth,"locus YJL095W, strain BCK1, stronger effect = lower value",0.868 and 0.994
same,normalized growth,"locus YJL115W, strain asf1, stronger effect = lower value",0.978
same,normalized growth,"locus YJL129C, strain trk1, stronger effect = lower value",0.942
same,normalized growth,"locus YJL134W, strain LCB3, stronger effect = lower value",0.973
same,normalized growth,"locus YJL154C, strain vps35, stronger effect = lower value",0.989
same,normalized growth,"locus YJL164C, strain tpk1, stronger effect = lower value",0.939
same,normalized growth,"locus YJL166W, strain qcr8, stronger effect = lower value",0.934
same,normalized growth,"locus YJL168C, strain set2, stronger effect = lower value",0.94
same,normalized growth,"locus YJL187C, strain SWE1 (second series), stronger effect = lower value",0.985
same,normalized growth,"locus YJL187C, strain SWE1, stronger effect = lower value",0.945
same,normalized growth,"locus YJR043C, strain POL32, stronger effect = lower value",1.05
same,normalized growth,"locus YJR066W, strain TOR1, stronger effect = lower value",0.95
